Results: PubChem BioAssay
Activity calls are given as the source filed them. Unless noted, no rule for the calls is given here.

Assays:
[1] = test system: Wnt5a (protein binding on small-molecule microarray); experiment: Wnt5a binders on small-molecule microarray, primary screen, biophysical, 635/667 nm fluorescence (AID 1142); conditions: 635 nm fluorescence, higher = more signal;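 also: fluorescence read at 667 nm with signal to noise per printed feature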
[2] = cell viability in Huh7 cells, primary screen, cytotoxicity control for HCV replication inhibitor project, CellTiter-Glo luminescence, basal, 48 h (AID 1143); conditions: Huh7 HCV replicon, higher = more signal, called active from +8 up or from −8 down;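 also: Huh7 hepatoma cells carrying a hepatitis C replication reporter with no stimulus; test concentration not given here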
[3] = P. aeruginosa biofilm formation inhibitors, primary screen, PAO1 strain, BacTiter-Glo luminescence, LB-PBS (AID 1144); conditions: 12 h, higher = more signal
[4] = CREB reporter modulators without forskolin, primary screen, cell-based, PC12, CRE-LacZ reporter, unstimulated (AID 1145); conditions: no forskolin, luminescence, 4.5 h, higher = more signal, called active from +8 up or from −8 down
[5] = CREB reporter modulators under forskolin, primary screen, cell-based, PC12, CRE-LacZ reporter, forskolin-stimulated (AID 1146); conditions: luminescence, 4.5 h, higher = more signal, called active from +8 up or from −8 down;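 also: PC12 cells with 6xCRE LacZ reporter stimulated by forskolin 10 µM; beta-galactosidase reporter signal reflecting CREB driven transcription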
[6] = molecular target: Streptavidin (Streptomyces avidinii) (UniProt P22629); experiment: streptavidin binders on small-molecule microarray, primary screen, artefact control for SMM compound annotation, biophysical, 635/667 nm fluorescence (AID 1147); conditions: streptavidin binding, higher = more signal;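 also: signal reflects streptavidin binding to arrayed compounds as a control protein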
Streptavidin (Streptomyces avidinii), sequence (P22629 whole entry, looked up): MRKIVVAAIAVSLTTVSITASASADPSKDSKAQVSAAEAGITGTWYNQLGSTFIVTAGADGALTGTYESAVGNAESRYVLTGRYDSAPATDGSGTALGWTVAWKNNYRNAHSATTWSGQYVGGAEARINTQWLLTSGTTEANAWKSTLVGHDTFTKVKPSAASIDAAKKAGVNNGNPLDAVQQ

[7] = small-molecule binders of probe aInhba, primary screen, biochemical, small-molecule microarray, 635/667 nm fluorescence (AID 1148); conditions: higher = more signal;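 also: score merges 667nm spot fluorescence with signal-to-noise for antibody binding to printed compounds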
Torsin-1A (Homo sapiens) [8] = molecular target: Torsin-1A (Homo sapiens) (UniProt O14656); experiment: torsin A binders from cell lysate, primary screen, small-molecule microarray, wild-type, 635/667 nm (AID 1149); conditions: COS7 hTOR1A-WT lysate, 635 nm fluorescence, higher = more signal
Torsin-1A (Homo sapiens), sequence (O14656 whole entry, looked up): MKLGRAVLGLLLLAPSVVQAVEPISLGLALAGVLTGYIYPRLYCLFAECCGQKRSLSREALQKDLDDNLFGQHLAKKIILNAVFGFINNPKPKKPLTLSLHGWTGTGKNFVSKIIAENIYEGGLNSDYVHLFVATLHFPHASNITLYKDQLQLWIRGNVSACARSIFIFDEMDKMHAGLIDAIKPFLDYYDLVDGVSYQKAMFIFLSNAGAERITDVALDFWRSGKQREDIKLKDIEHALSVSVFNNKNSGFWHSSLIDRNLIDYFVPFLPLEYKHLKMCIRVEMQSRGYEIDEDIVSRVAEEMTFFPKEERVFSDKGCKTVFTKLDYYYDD

Torsin-1A (Homo sapiens) [9] = molecular target: Torsin-1A (Homo sapiens) (UniProt O14656); experiment: small-molecule binders of mutant TOR1A in lysate, primary screen, cell lysate, small-molecule microarray, COS7 lysate, 635/667 nm fluorescence (AID 1150); conditions: COS7 hTOR1A mutant lysate, 635 nm fluorescence, higher = more signal;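 also: score pools 667 nm emission and signal to noise measuring lysate protein binding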
[10] = test system: Sonic hedgehog protein (Shh); experiment: small-molecule binders of Shh protein, primary screen, biochemical, small-molecule microarray, 635/667 nm fluorescence (AID 1151); conditions: small-molecule microarray binding, 635 nm fluorescence; higher = more signal;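 also: Shh protein binding to compounds spotted on small-molecule microarray slides; score combines spot fluorescence intensity with signal-to-noise across triplicate slides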
[11] = E. coli DRC41 culture turbidity changes, primary screen, E. coli filamentation inducer project, strain DRC41, OD650, 48 h (AID 1152);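 also: E. coli MC1000 strain DRC41 lacking acrAB efflux pump and sulA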; conditions: E. coli DRC41 (acrAB sulA), higher = more signal, called active from +8 up or from −8 down
[12] = small-molecule binders of probe aLefty1, primary screen, biochemical, small-molecule microarray, 635/667 nm fluorescence (AID 1153); conditions: higher = more signal;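 also: score merges spot fluorescence with signal-to-noise ratio from the scanned slide images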
[13] = PSAC antagonists in infected red cells, primary screen, cell-based, P. falciparum Indochina, OD700, 1 h (AID 1154); conditions: P. falciparum Indochina infected RBC osmotic lysis, higher = more signal, called active from +8 up or from −8 down
[14] = PSAC antagonists in infected red cells, primary screen, cell-based, P. falciparum Indochina, OD700, 2 h (AID 1155);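 also: lysis reports solute entry through the parasite surface anion channel PSAC; channel blockers reduce lysis of infected cells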; conditions: P. falciparum Indochina infected erythrocytes, osmotic lysis OD700; higher = more signal, called active from +8 up or from −8 down
[15] = osmotic lysis modulators in infected erythrocytes, primary screen, PSAC antagonist project, cell-based, P. falciparum Indochina, OD700, 3 h (AID 1156); conditions: higher = more signal, called active from +8 up or from −8 down
[16] = PSAC antagonists in infected red cells, primary screen, cell-based, P. falciparum Indochina, OD700, 18 h (AID 1157); conditions: P. falciparum Indochina infected erythrocytes, osmotic lysis OD700, 18 h; higher = more signal, called active from +8 up or from −8 down
[17] = modulators of S6 phosphorylation in cells, primary screen, cell-based, A549, cytoblot, luminescence, serum-stimulated (AID 1158); conditions: A549 phospho-S6 cytoblot, 5 h, higher = more signal;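 also: serum-stimulated A549 lung adenocarcinoma cells; signal is phosphorylated S6 detected by cytoblot immunostaining with HRP secondary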
[18] = molecular target: NADPH oxidase 2 (Homo sapiens) (UniProt P04839); experiment: NOX2-dependent H2O2 signal modulators, primary screen, NOX inhibitor project, cell-based, HEK293-NOX2, PMA-stimulated, Amplex Red fluorescence (AID 1159); conditions: 45 min, higher = more signal, called active from +8 up or from −8 down; also: test concentration not given here
NADPH oxidase 2 (Homo sapiens), sequence (P04839 whole entry, looked up): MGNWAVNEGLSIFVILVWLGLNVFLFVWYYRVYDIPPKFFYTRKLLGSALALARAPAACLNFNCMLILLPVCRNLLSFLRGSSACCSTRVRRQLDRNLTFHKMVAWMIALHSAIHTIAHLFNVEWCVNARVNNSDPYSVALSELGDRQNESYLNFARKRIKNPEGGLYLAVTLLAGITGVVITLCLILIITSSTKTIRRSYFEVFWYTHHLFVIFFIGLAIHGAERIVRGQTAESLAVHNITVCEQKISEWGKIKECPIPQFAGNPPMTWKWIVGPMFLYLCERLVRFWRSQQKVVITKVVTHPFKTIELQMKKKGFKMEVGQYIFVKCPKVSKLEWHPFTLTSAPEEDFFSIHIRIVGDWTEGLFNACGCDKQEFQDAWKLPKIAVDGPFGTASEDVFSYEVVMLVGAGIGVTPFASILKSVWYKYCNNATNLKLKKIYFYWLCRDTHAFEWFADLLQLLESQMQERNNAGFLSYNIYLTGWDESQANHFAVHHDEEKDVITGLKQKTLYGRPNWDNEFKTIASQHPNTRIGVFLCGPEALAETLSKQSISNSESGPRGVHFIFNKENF

[19] = molecular target: NADPH oxidase 4 (Homo sapiens) (UniProt Q9NPH5); experiment: NOX4-dependent H2O2 signal modulators, primary screen, NOX inhibitor project, cell-based, HEK293-NOX4, tetracycline-induced, Amplex Red fluorescence (AID 1160); conditions: 45 min, higher = more signal, called active from +8 up or from −8 down
NADPH oxidase 4 (Homo sapiens), sequence (Q9NPH5 whole entry, looked up): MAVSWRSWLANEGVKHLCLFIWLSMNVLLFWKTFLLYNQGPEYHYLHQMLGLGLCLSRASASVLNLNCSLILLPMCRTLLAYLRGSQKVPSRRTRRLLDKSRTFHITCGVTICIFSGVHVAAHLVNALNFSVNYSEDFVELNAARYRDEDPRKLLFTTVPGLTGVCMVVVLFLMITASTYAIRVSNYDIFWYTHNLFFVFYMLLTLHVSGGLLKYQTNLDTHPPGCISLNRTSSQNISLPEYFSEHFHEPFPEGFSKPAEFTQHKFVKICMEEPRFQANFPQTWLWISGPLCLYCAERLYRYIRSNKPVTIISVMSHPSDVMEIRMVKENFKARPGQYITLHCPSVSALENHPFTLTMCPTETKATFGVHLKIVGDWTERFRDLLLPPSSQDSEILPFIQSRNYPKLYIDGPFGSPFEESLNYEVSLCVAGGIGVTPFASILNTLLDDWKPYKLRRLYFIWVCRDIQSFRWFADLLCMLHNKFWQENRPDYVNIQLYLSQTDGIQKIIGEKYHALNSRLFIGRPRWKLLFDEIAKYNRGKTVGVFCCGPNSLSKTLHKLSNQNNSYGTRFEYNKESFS

[20] = molecular target: NADPH oxidase 5 (Homo sapiens) (UniProt Q96PH1); experiment: NOX5-dependent H2O2 signal modulators, primary screen, NOX inhibitor project, cell-based, HEK293-NOX5, Amplex Red fluorescence (AID 1161); conditions: HEK293-NOX5, ionomycin, 45 min, higher = more signal
NADPH oxidase 5 (Homo sapiens), sequence (Q96PH1 whole entry, looked up): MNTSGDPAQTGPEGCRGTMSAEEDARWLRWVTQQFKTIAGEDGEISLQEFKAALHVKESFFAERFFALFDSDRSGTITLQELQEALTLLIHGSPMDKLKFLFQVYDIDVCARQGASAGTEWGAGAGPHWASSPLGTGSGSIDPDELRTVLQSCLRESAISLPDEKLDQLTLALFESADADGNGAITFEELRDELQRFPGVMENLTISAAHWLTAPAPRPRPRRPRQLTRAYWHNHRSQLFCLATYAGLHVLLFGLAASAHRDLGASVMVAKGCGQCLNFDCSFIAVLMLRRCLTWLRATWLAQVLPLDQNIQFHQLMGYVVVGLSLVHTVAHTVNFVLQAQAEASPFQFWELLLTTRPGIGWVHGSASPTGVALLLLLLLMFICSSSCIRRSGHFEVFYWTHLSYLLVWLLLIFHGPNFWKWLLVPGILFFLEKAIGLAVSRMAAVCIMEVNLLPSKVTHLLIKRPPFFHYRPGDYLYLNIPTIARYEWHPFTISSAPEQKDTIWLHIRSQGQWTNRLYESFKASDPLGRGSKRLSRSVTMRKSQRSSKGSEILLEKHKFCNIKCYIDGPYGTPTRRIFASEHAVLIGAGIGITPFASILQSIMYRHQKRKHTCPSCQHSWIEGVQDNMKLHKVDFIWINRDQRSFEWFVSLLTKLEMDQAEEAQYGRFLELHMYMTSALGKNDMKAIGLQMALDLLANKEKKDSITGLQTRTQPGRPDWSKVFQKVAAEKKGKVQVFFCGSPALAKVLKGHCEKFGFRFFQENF

Compound	composite z-score [1]	z-score [2]	z-score [3]	z-score [4]	z-score [5]	composite z-score [6]	composite z-score [7]	composite z-score (Torsin-1A (Homo sapiens) [8])	composite z-score (Torsin-1A (Homo sapiens) [9])	composite z-score [10]	z-score [11]	composite z-score [12]	z-score [13]	z-score [14]	z-score [15]	z-score [16]	z-score [17]	z-score [18]	z-score [19]	z-score [20]
CC(C)[Si]1(C(C)C)O[C@@H](c2ccccc2)c2cc(-c3ccc(-c4ccc(Cl)c(Cl)c4)o3)nc(CCc3ccccc3)c21	-0.306	-1.03 (inactive)	0.251 (inactive)	0.367 (inactive)	1.52 (inactive)	-0.549	-0.204	-0.555	-0.181	-0.74	-0.792 (inactive)	-0.0428	3.36 (inactive)	0.652 (inactive)	-0.443 (inactive)	-0.0811 (inactive)	-0.507	0.903 (inactive)	0.928 (inactive)	0.44
C=CCC(OC(C)=O)[C@@H]1[C@@H](N(Cc2ccc(-c3ccccc3)cc2)C(=O)c2ccc(C)cc2)c2cc(OCCCO)ccc2N1C(=O)c1ccc2ccccc2n1 (stereo not given in full)	-0.162	-1.16 (inactive)	-1.41 (inactive)	5.54 (inactive)	-0.523 (inactive)	0.105	0.173	-0.211	0.115	0.794	2.95 (inactive)	0.175	0.225 (inactive)	-0.883 (inactive)	-1.19 (inactive)	-1.06 (inactive)	1.56	-0.0121 (inactive)	0.729 (inactive)	1.92
COc1ccc([Si](C)(C)[C@@H]2[C@@H](CCn3cc([C@H](O)c4ccccc4)nn3)O[C@]3(C(=O)N(C)c4ccccc43)[C@H]2C)cc1	0.0302	-3.85 (inactive)	0.317 (inactive)	1.72 (inactive)	-1.26 (inactive)	-0.0794	-0.0465	-0.507	-0.0593	-0.103	-0.702 (inactive)	-0.101	4.2 (inactive)	0.579 (inactive)	1.51 (inactive)	0.325 (inactive)	0.416	1.62 (inactive)	0.689 (inactive)	-1.55
O=C1c2ccccc2[C@](Cc2ccccc2I)(C(=O)O)[C@H](c2ccc(CO)cc2)N1Cc1ccccc1C(F)(F)F	-0.186	-1.17 (inactive)	-0.99 (inactive)	-0.295 (inactive)	0.748 (inactive)	0.477	-0.024	-0.242	-0.203	-0.489	-0.0668 (inactive)	0.215	3.59 (inactive)	1.01 (inactive)	0.737 (inactive)	0.915 (inactive)	-0.419	1.66 (inactive)	-0.832 (inactive)	-0.533
[N-]=[N+]=NCc1ccccc1[C@H]1OC(c2ccc(OCCCO)cc2)=N[C@@]1(Cc1ccccc1)C(=O)O	0.631	-1.01 (inactive)	0.564 (inactive)	-1.19 (inactive)	-0.609 (inactive)	1.37	-0.0477	0.112	0.381	-0.22	-1.02 (inactive)	-0.166	17.6 (active)	1.59 (inactive)	-0.907 (inactive)	0.246 (inactive)	-0.239	0.861 (inactive)	1.27 (inactive)	1.65
CC(=O)N1Cc2ccccc2C[C@@]2(N=C(c3ccc(OCCCO)cc3)O[C@H]2c2ccccc2)C1=O	0.604	-4.03 (inactive)	-0.519 (inactive)	1.53 (inactive)	-0.634 (inactive)	0.326	0.482	0.513	1.17	1.69	1.6 (inactive)	1.29	24.1 (active)	8.42 (active)	2.76 (inactive)	0.944 (inactive)	2.14	-4.15 (inactive)	0.144 (inactive)	-2.86
O=C1c2ccccc2[C@@]2(Cc3ccccc3N(Cc3ccccc3)C2=O)[C@H](c2ccc(CO)cc2)N1Cc1ccccc1C(F)(F)F	-0.373	0.174 (inactive)	1.18 (inactive)	-0.116 (inactive)	0.172 (inactive)	-0.896	-0.128	-0.916	-0.0921	-1.45	0.165 (inactive)	0.152	1.92 (inactive)	-0.0022 (inactive)	0.678 (inactive)	-0.112 (inactive)	-0.106	-2.24 (inactive)	0.148 (inactive)	1.77
COCCOC(=O)N1C(=O)[C@@]2(c3cc(C#Cc4ccc(OC)cc4)ccc31)[C@H](c1ccc(O)cc1)N1[C@H](c3ccccc3)[C@H](c3ccccc3)OC(=O)[C@H]1[C@@H]2C(=O)N1CCN(c2ncccn2)CC1	-0.0114	-0.949 (inactive)	-0.166 (inactive)	-0.114 (inactive)	0.75 (inactive)	0.0875	0.199	0.487	0.651	0.982	0.714 (inactive)	-0.0601	1.45 (inactive)	0.876 (inactive)	-0.969 (inactive)	0.59 (inactive)	-0.63	1.87 (inactive)	-1.34 (inactive)	-0.0267
C=C(CCCC)C(=O)CC[C@H](OC(=O)c1ccccc1-c1ccccc1C(=O)O)c1ccc(CO)o1	0.123	0.0343 (inactive)	-0.976 (inactive)	-0.177 (inactive)	-0.56 (inactive)	1.5	0.0154	0.472	0.622	1.99	-0.002 (inactive)	-0.0984	1.69 (inactive)	0.241 (inactive)	1.2 (inactive)	0.16 (inactive)	-0.16	0.333 (inactive)	-0.269 (inactive)	-1.15
COCCOC(=O)N1C(=O)[C@@]2(c3ccccc31)[C@H](C(=O)N1CCCCCCC1)[C@H]1C(=O)O[C@H](c3ccccc3)[C@H](c3ccccc3)N1[C@@H]2c1ccccc1OCCO	1.09	-2.56 (inactive)	-0.699 (inactive)	0.0384 (inactive)	0.207 (inactive)	2.79	1.76	1.27	1.76	1.3	-0.946 (inactive)	2.79	1.49 (inactive)	0.529 (inactive)	0.537 (inactive)	0.49 (inactive)	-0.408	0.966 (inactive)	0.739 (inactive)	1.24
COCCOC(=O)N1C(=O)[C@@]2(c3cc(C#Cc4ccc(OC)cc4)ccc31)[C@H](C(N)=O)[C@H]1C(=O)O[C@H](c3ccccc3)[C@H](c3ccccc3)N1[C@@H]2c1ccc(O)cc1	0.115	-4.24 (inactive)	0.0989 (inactive)	0.0776 (inactive)	-0.844 (inactive)	-1.23	0.295	-1.2	-1.29	-0.692	1.52 (inactive)	0.649	0.429 (inactive)	-0.359 (inactive)	-0.939 (inactive)	-1.13 (inactive)	2.93	-0.0615 (inactive)	0.893 (inactive)	0.128
CC1CC/C=C\[C@H]2OC34C=CCN(CCN5CCOCC5)C(=O)[C@H]3N(CCCCCO)C(=O)[C@@H]4C2C(=O)O1 (stereo not given in full)	0.06	0.362 (inactive)	0.658 (inactive)	0.0645 (inactive)	0.259 (inactive)	-0.488	-0.327	-0.0591	-0.352	0.322	-0.346 (inactive)	-0.409	0.851 (inactive)	0.618 (inactive)	0.007 (inactive)	0.257 (inactive)	0.165	0.545 (inactive)	-0.277 (inactive)	1.03
C=C(C(=O)CC[C@@H](OC(C)=O)c1ccc(OCCO)cc1)C(C)C	0.177	0.118 (inactive)	-0.73 (inactive)	1.68 (inactive)	1.05 (inactive)	-0.41	-0.148	0.698	1.02	0.0191	0.0045 (inactive)	-0.142	3.04 (inactive)	0.584 (inactive)	0.652 (inactive)	0.332 (inactive)	-0.579	-1.37 (inactive)	-1.21 (inactive)	-1.77
C=CCOC(=O)[C@@H]1[C@H]2C(=O)O[C@H](c3ccccc3)[C@H](c3ccccc3)N2[C@H](c2ccc(OCCOC(=O)[C@H]3C[C@H]4C(=O)N[C@@H](CCCC[N+](C)(C)C)C(=O)N4[C@H]3c3cccc(OCCO)c3)cc2)[C@@]12C(=O)Nc1ccc(I)cc12	0.662	-0.693 (inactive)	-0.0854 (inactive)	0.289 (inactive)	-0.464 (inactive)	0.128	0.115	0.559	0.327	1.89	-0.398 (inactive)	0.173	7.62 (inactive)	2.35 (inactive)	1.59 (inactive)	1.28 (inactive)	0.0621	1.68 (inactive)	0.615 (inactive)	1.33
O=C1O[C@H](c2ccccc2)[C@H](c2ccccc2)N2[C@H]1[C@@H](C(=O)N1CCCCCCC1)[C@]1(C(=O)Nc3ccc(C#CC4=CCCCC4)cc31)[C@H]2c1ccc(O)cc1	2.45	-5.14 (inactive)	-1.54 (inactive)	-1.43 (inactive)	-0.464 (inactive)	4.23	1.98	3.97	3.82	2.29	-0.306 (inactive)	3.07	0.123 (inactive)	-0.131 (inactive)	0.0311 (inactive)	0.482 (inactive)	-0.0408	0.855 (inactive)	0.494 (inactive)	0.322
O=C1O[C@@H](c2ccccc2)[C@@H](c2ccccc2)N2[C@@H](c3ccccc3OCCO)[C@]3(C(=O)Nc4ccc(C#CC5(O)CCCCCC5)cc43)[C@@H](C(=O)NC[C@H](O)c3ccccc3)[C@H]12	0.602	-6.25 (inactive)	0.813 (inactive)	0.0776 (inactive)	1.12 (inactive)	0.329	1.09	-0.179	0.251	2.17	-0.95 (inactive)	1.38	1.87 (inactive)	1.98 (inactive)	-1.02 (inactive)	1.49 (inactive)	-0.308	2.02 (inactive)	0.973 (inactive)	2.17
